Measurements published in the supplement of paper PMC10941209.

Each molecule was assayed on Toxoplasma gondii RH 2F1 tachyzoites (intracellular in HFF) (assay: parasite survival relative to DMSO control; higher = less antiparasitic activity, active = 20 or less). Conditions: 1 µM; 72 h.
Summary of the method: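 Survival is the β-galactosidase-derived signal from intracellular Toxoplasma gondii RH-2F1 tachyzoites, expressed as a percentage of infected wells treated with DMSO. HFF cells (5 × 10^3 cells/well, 96-well plates) were infected with 5 × 10^3 parasites in D2 medium for 3 h and then treated with compound at 1 μM for 72 h at 37°C in 5% CO2. After lysis, CPRG was added and absorbance at 570 nm was read at 30 min, with 2 or more biological replicates.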
For `Cn1c2ccccc2c(=O)c2c(O)cccc21`, the parasite survival was 49.5% (inactive).
For `CC(C)(C)c1ccc(C(Cn2cccc(C(F)(F)F)c2=O)NC2Cc3ccccc3C2)cc1` (centres undefined), the parasite survival was 51.5% (inactive).
In the case of `COc1ccc(CNC(=O)C2CCN([C@H](C)c3cccc4ccccc34)CC2)cc1`, the parasite survival is reported as 52% (inactive).
For `COc1cc(NCc2ccc3nc(N)nc(N)c3c2C)cc(OC)c1OC`, the parasite survival was 3.86% (active).
With `O=C(CCc1ccc2c(c1)OCO2)NCc1ccc(-c2ccccc2F)cc1` the parasite survival was 54.9% (inactive).
In the case of `COc1cc(NS(=O)(=O)c2ccc(C)cc2)c2ncccc2c1`, the parasite survival is reported as 2.97% (active).
`CCC[C@@H]1C[C@@H](C(=O)N[C@@H]([C@H]2O[C@H](SC)[C@H](O)[C@@H](O)[C@H]2O)[C@H](C)Cl)N(C)C1` was tested, and the parasite survival was 16.1% (active).
`NS(=O)(=O)c1ccc(NC(=O)NC(c2ccccc2)c2ccccc2)cc1` was tested, and the parasite survival was 32% (inactive).
In the case of `O=C(Nc1ccccc1C(=O)O)c1cccc(Oc2ccccc2)c1`, the parasite survival is reported as 39.4% (inactive).
With `CC(C)C(=O)N[C@H]1[C@H]([C@H](O)[C@H](O)CO)OC(C(=O)O)=C[C@@H]1N=[N+]=[N-]` the parasite survival was 72.6% (inactive).
`C[C@H]1CC[C@@]2(O)C(C)(C)[C@@H]3CC[C@@]2(C)[C@H]1C3` was tested, and the parasite survival was 55.5% (inactive).
For `CN1c2ccc(Cl)cc2N(c2ccccc2)C(=O)c2cn(Cc3ccc(CN4CCOCC4)cc3)nc21`, the parasite survival was 44% (inactive).
`CS(=O)(=O)c1ccc(Oc2ccc(Cl)cc2)cc1` was tested, and the parasite survival was 54.5% (inactive).
In the case of `NC(=O)c1cnc2ccc(S(=O)(=O)c3ccccc3)cc2c1Nc1ccc(O)cc1`, the parasite survival is reported as 43% (inactive).
`Cc1c(F)cccc1NC(=O)Nc1ccc(Cl)c(S(=O)(=O)[C@H]2CCCNC2)c1O` was tested, and the parasite survival was 73.2% (inactive).
For `CCN(CC)S(=O)(=O)c1ccc(Cl)c(C(=O)Nc2sc3c(c2C#N)CCCC3)c1`, the parasite survival was 44% (inactive).
With `O=C(NN1C(=O)[C@@H]2[C@@H]3C=C[C@@H]([C@H]4C[C@@H]34)[C@@H]2C1=O)c1ccc(C(F)(F)F)cc1` the parasite survival was 66.1% (inactive).
With `COc1cc(NC(=O)CN2C(=O)NC(c3ccccc3)(c3ccccc3)C2=O)cc(OC)c1` the parasite survival was 49.2% (inactive).
`NC[C@H]1OB(O)c2c(OCCCO)cccc21` was tested, and the parasite survival was 54.2% (inactive).
In the case of `CCCCOC(=O)Nc1cc2nc(C3CCCCC3)[nH]c2cc1N(CC)CC`, the parasite survival is reported as 5.06% (active).
With `O=C(Nc1[nH]c(=O)ncc1F)c1ccccc1` the parasite survival was 84.3% (inactive).
In the case of `CCCNc1ccc(S(=O)(=O)Nc2cc(C)on2)cc1`, the parasite survival is reported as 65.5% (inactive).
With `CC[C@@]1(O)C(=O)OCc2c1cc1n(c2=O)Cc2cc3c(CN(C)C)c(O)ccc3nc2-1` the parasite survival was 50.5% (inactive).
With `C[C@@H](c1nc(-c2ccc(C#N)cc2)cs1)[C@](O)(Cn1cncn1)c1ccc(F)cc1F` the parasite survival was 62.9% (inactive).
With `CC(C)Oc1ccc(-n2cnc3cc(/C=C\c4ccc(C(C)(C)O)cc4)ccc32)cc1` the parasite survival was 31.7% (inactive).
With `O=C(NCc1cccc2ccccc12)c1cccs1` the parasite survival was 32% (inactive).
For `O=C(NC(=O)N1CCCc2ccccc21)c1ccc(Cl)cc1Cl`, the parasite survival was 55.9% (inactive).
For `O=C(CP(=O)(O)O)NCCc1cccc(Oc2ccccc2)c1`, the parasite survival was 40.8% (inactive).
With `Nc1nc(NC2Cc3ccc(F)cc3C2)nc(N2CCCCC2)n1` (centres undefined) the parasite survival was 41.9% (inactive).
In the case of `CC(C)Nc1ncnc2c1cnn2-c1ccc(Cl)cc1`, the parasite survival is reported as 58.2% (inactive).
In the case of `Clc1cccc(-c2nnc(-c3ccccc3)o2)c1`, the parasite survival is reported as 62.8% (inactive).
With `O=C(N[C@H](Cc1cccc2ccccc12)C(=O)NCCc1c[nH]cn1)C1Cc2ccccc2C1` the parasite survival was 33.7% (inactive).
For `Nc1nc2c(ncn2COC(CO)CO)c(=O)[nH]1`, the parasite survival was 80% (inactive).
With `O[C@@](Cn1cnnn1)(c1ccc(F)cc1F)C(F)(F)c1ccc(-c2ccc(OCC(F)(F)F)cc2)cn1` the parasite survival was 28.8% (inactive).
`CN(C)CCNC(=O)c1cccc2cccnc12` was tested, and the parasite survival was 62% (inactive).
`c1cnc(NCc2ccc(CNc3ncccn3)cc2)nc1` was tested, and the parasite survival was 71.1% (inactive).
In the case of `Cc1ccc(C)c(OCCCCCCN2C[C@H](O)[C@@H](O)[C@H](O)[C@H]2CO)c1`, the parasite survival is reported as 62.8% (inactive).
`C[C@H](c1cccc2ccccc12)N(C)Cc1ccccc1` was tested, and the parasite survival was 44.4% (inactive).
For `CSc1ccc2c(c1)C(N1CCN(C)CC1)Cc1ccccc1S2` (centres undefined), the parasite survival was 34.5% (inactive).
